Source: PubChem BioAssay (NCI)
About 83,000 compounds went through this panel and 20% of them were active in at least one assay; those are over-represented in the sample as a whole.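 Growth was measured after 48 h exposure to one concentration of compound in 96-well plates. Values under 10 count as active.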 The source made the active and inactive calls.

Assays:
Assay in all cases: NCI-60 one-dose screen, 48 h (100 = growth as untreated, 0 = no growth, -100 = all killed)
Conditions in all cases: 10 µM unless noted
BT-549 breast = test system: BT-549 breast
MDA-MB-435 melanoma = test system: MDA-MB-435 melanoma
SW-620 colon = test system: SW-620 colon
MCF7 breast = test system: MCF7 breast
HCC-2998 colon = test system: HCC-2998 colon
KM12 colon = test system: KM12 colon
HCT-116 colon = test system: HCT-116 colon

Measured: growth

Cc1cccc(/C=C/c2nn3c(-c4ccco4)nnc3s2)c1
inactive: BT-549 breast 90.8% | MDA-MB-435 melanoma 95.8% | SW-620 colon 101% | MCF7 breast 78.5% | HCC-2998 colon 95% | KM12 colon 105%

O=C1Nc2cc(Cl)ccc2/C1=C\c1ccc(OCc2ccc(Br)cc2F)cc1
inactive: HCC-2998 colon 17%
active: BT-549 breast -69.3% | MDA-MB-435 melanoma -37.7% | SW-620 colon -49.7% | MCF7 breast 9.35% | HCT-116 colon -95% | KM12 colon -31.9%

CC(C)(C)Nc1nc2c(OCCc3ccccc3)cccn2c1-c1ccccc1Cl
inactive: BT-549 breast 24% | SW-620 colon 11.5%
active: MDA-MB-435 melanoma 7.76% | MCF7 breast -10.6% | HCT-116 colon 2.39% | HCC-2998 colon -0.61% | KM12 colon 4.49%

COc1cccc(NC2=CC(=O)C(C)=C(C)C2=O)c1
active: MDA-MB-435 melanoma 7.25%
inactive: BT-549 breast 127% | SW-620 colon 102% | MCF7 breast 64.1% | HCT-116 colon 10.5% | KM12 colon 98.4%

COC(=O)C1CN(S(=O)(=O)/N=C2\NC(=O)NC2=C(Cl)Cl)C1
inactive: BT-549 breast 110% | MDA-MB-435 melanoma 107% | SW-620 colon 114% | MCF7 breast 34.1% | HCC-2998 colon 121%
active: KM12 colon 8.89%

CCOC(=O)c1c(NC(=O)c2cccc(C(F)(F)F)c2)sc2cc(O)ccc12
inactive: BT-549 breast 89.7% | MDA-MB-435 melanoma 104% | SW-620 colon 103% | MCF7 breast 46.6% | HCT-116 colon 91.7% | KM12 colon 95.5%

CN1CCN(Cc2ccc(NC(=O)c3cncc(C#Cc4cnc5[nH]ncc5c4)c3)cc2C(F)(F)F)CC1
inactive: BT-549 breast 73.3% | SW-620 colon 11.5% | MCF7 breast 52.6% | HCT-116 colon 12.4% | HCC-2998 colon 45.7%
active: MDA-MB-435 melanoma 8.99% | KM12 colon 6.81%

COc1cccc(OC)c1-c1nnn(C)c1C(=S)N1CCN(c2ccc([N+](=O)[O-])cc2Cl)CC1
inactive: BT-549 breast 91.7% | MDA-MB-435 melanoma 102% | SW-620 colon 101% | MCF7 breast 85.7% | HCT-116 colon 88.2% | HCC-2998 colon 96.7% | KM12 colon 108%

C/C(=N/NC(N)=S)c1ccc(Nc2nc(SCC(C)C)nc(-c3ccc(F)cc3)c2C#N)cc1
inactive: BT-549 breast 55.8% | MDA-MB-435 melanoma 13.1% | HCC-2998 colon 34.8% | KM12 colon 23.5%
active: SW-620 colon 4.45% | MCF7 breast 0.17% | HCT-116 colon 3.84%

O=[N+]([O-])c1ccc(O)c2ncccc12
active: MCF7 breast 9.13%
inactive: BT-549 breast 61.4% | MDA-MB-435 melanoma 40% | SW-620 colon 25.7% | HCT-116 colon 21.4% | HCC-2998 colon 44.5% | KM12 colon 22.2%

Cc1cccc2sc(/N=C(\N)C(Br)Br)nc12
inactive: BT-549 breast 30.2% | MDA-MB-435 melanoma 12.3%
active: SW-620 colon -40.2% | MCF7 breast -13.3% | HCT-116 colon -29.1% | HCC-2998 colon 4.99% | KM12 colon 9.77%

Cc1ccc2c(n1)C(=O)C(Cl)=C(Nc1cccc(C(C)C)c1)C2=O
inactive: BT-549 breast 58.7% | SW-620 colon 28.3% | HCT-116 colon 13.1% | KM12 colon 80%
active: MDA-MB-435 melanoma -70.6% | MCF7 breast -56.7%

CCCC(=O)NC(c1cccc(N(C)C)c1)c1cc(C)c2cccnc2c1O (stereo not drawn)
inactive: BT-549 breast 78.4% | MDA-MB-435 melanoma 77.6% | SW-620 colon 50% | MCF7 breast 35.3% | HCC-2998 colon 57.9% | KM12 colon 54.9%

Clc1ccc2c(NCCCN3CCOCC3)c3oc4ccc(Cl)cc4c3nc2c1
inactive: BT-549 breast 81.3% | MDA-MB-435 melanoma 69.6% | SW-620 colon 27.5% | MCF7 breast 22.2% | HCC-2998 colon 10% | KM12 colon 48.4%

CS(=O)(=O)c1ccc(-n2cc(/C=C/C(=O)c3ccc(NC(=O)CO[N+](=O)[O-])cc3)c(-c3ccc(Cl)cc3)n2)cc1
inactive: BT-549 breast 103% | MDA-MB-435 melanoma 104% | SW-620 colon 114% | MCF7 breast 84.4% | HCC-2998 colon 93.4% | KM12 colon 107%

COc1cc(OC)c(S(=O)(=O)NNC(=O)c2ccncc2)cc1C(=O)/C=C/c1ccc(C)cc1
active: BT-549 breast 6.18% | HCT-116 colon 9.81%
inactive: MDA-MB-435 melanoma 83.2% | SW-620 colon 74.8% | MCF7 breast 26.7% | HCC-2998 colon 91.6% | KM12 colon 54.8%

O=C1NC(=C(Cl)Cl)/C(=N/S(=O)(=O)N2CCCCC2CC2(C(F)(F)F)N=N2)N1 (stereo not drawn)
active: SW-620 colon -82.2% | MCF7 breast 9.63% | HCT-116 colon -28.8% | HCC-2998 colon 5.46% | KM12 colon 9.36%
inactive: BT-549 breast 68% | MDA-MB-435 melanoma 41.6%

Cn1c(SCC(=O)c2cccs2)nc2ccccc2c1=O
inactive: BT-549 breast 108% | MDA-MB-435 melanoma 103% | SW-620 colon 99.7% | MCF7 breast 62.4% | HCT-116 colon 93.9% | KM12 colon 99.1%

Fc1ccc(-c2cc3nc(C(Cl)Cl)nc(-c4ccc(Cl)cc4)n3n2)cc1
inactive: BT-549 breast 72.4% | MDA-MB-435 melanoma 25.8% | MCF7 breast 16.5%
active: SW-620 colon -13.1% | HCC-2998 colon -60.4% | KM12 colon -17.1%

CCOc1ccc2nc(NC(=O)c3ccc(C(F)(F)F)cc3)sc2c1
inactive: BT-549 breast 98.5% | MDA-MB-435 melanoma 96.6% | SW-620 colon 103% | MCF7 breast 98.6% | HCT-116 colon 102% | KM12 colon 103%

Clc1ccc2c(OCCCN3CCOCC3)c3oc4ccccc4c3nc2c1
inactive: BT-549 breast 80.1% | MDA-MB-435 melanoma 33.2% | SW-620 colon 19.2% | MCF7 breast 10.4% | HCT-116 colon 17.7% | HCC-2998 colon 46% | KM12 colon 33.1%

COc1ccc(NC2=CC(=O)C(C)=C(C)C2=O)cc1
active: MDA-MB-435 melanoma 7.8%
inactive: BT-549 breast 119% | SW-620 colon 101% | MCF7 breast 71.9% | HCT-116 colon 80.6% | KM12 colon 101%

O=C1[C@H]2Cc3c([nH]c4ccccc34)[C@@H](c3ccc(Br)cc3)N2C(=O)CN1C1CCN(Cc2ccccc2)CC1
inactive: BT-549 breast 93.4% | MDA-MB-435 melanoma 36.9% | SW-620 colon 33.5% | KM12 colon 36.7%
active: MCF7 breast 6.48% | HCT-116 colon 9.04%

CCOC(=O)c1sc(NCC(=O)Nc2cccc([N+](=O)[O-])c2)c(C(=O)OCC)c1C
active: BT-549 breast -19.3% | MDA-MB-435 melanoma -82% | SW-620 colon 2.53% | MCF7 breast -4.78% | HCT-116 colon 0.39% | KM12 colon -9.01%

O=C(Nc1nc2ccc(O)cc2s1)c1cccc(C(F)(F)F)c1
inactive: BT-549 breast 84.4% | MDA-MB-435 melanoma 44.7% | SW-620 colon 52.1% | MCF7 breast 73.7% | HCT-116 colon 57.6% | KM12 colon 42.7%

CO/N=C1\CCc2c(sc(NC(=O)c3cccc(C(F)(F)F)c3)c2C(N)=O)C1
active: HCT-116 colon 5%
inactive: BT-549 breast 49.4% | MDA-MB-435 melanoma 49.1% | SW-620 colon 43.4% | MCF7 breast 45.9% | KM12 colon 56%

O=C(CSc1nccc(=O)[nH]1)Nc1ccc(-c2nc3ccccc3[nH]2)cc1
inactive: BT-549 breast 103% | MDA-MB-435 melanoma 111% | SW-620 colon 116% | MCF7 breast 103% | HCC-2998 colon 116% | KM12 colon 86.3%

CN1C(=O)N(c2ccccc2)C2N=C(N/N=C/c3ccccc3)SC21 (stereo not drawn)
inactive: BT-549 breast 52.4% | SW-620 colon 15.2% | MCF7 breast 24% | HCC-2998 colon 51.5% | KM12 colon 22%
active: MDA-MB-435 melanoma -24.9%

CC(C)Sc1nc(Nc2ccc(S(N)(=O)=O)cc2)c(C#N)c(-c2ccc(F)cc2)n1
inactive: BT-549 breast 53.3% | MDA-MB-435 melanoma 49.9% | SW-620 colon 24.3% | MCF7 breast 31.6% | HCC-2998 colon 58.8% | KM12 colon 48.8%

CN(C)c1ccc(-c2c(NC(C)(C)C)nc3c(OCCc4ccccc4)cccn23)cc1
inactive: BT-549 breast 42.3% | MDA-MB-435 melanoma 24% | SW-620 colon 12.4% | HCC-2998 colon 13%
active: MCF7 breast 1.49% | KM12 colon 6.85%

COc1ccc(-c2cc(C(=O)N=Nc3c(O)[nH]c4ccccc34)c3ccccc3n2)cc1OC
inactive: BT-549 breast 113% | MDA-MB-435 melanoma 98.1% | SW-620 colon 93.8% | MCF7 breast 89.9% | HCT-116 colon 101% | HCC-2998 colon 97.8% | KM12 colon 92%

O=c1[nH]c2ccc(Cl)cc2cc1CSc1ccccc1Nc1nccc(-c2ccc(Cl)cc2)n1
inactive: BT-549 breast 113% | MDA-MB-435 melanoma 96.8% | SW-620 colon 91.9% | MCF7 breast 70.3% | HCT-116 colon 90.4% | HCC-2998 colon 119% | KM12 colon 92%

CC(C)(C)OC(=O)N1C(=O)c2c(c3c4ccccc4[nH]c3c3ccc4ccccc4c23)C1=O
inactive: BT-549 breast 61.7% | MDA-MB-435 melanoma 40.3% | SW-620 colon 57.2% | MCF7 breast 34.5% | HCC-2998 colon 82.6%

N#Cc1nc(-c2ccccc2)oc1N1CC[C@@H](CO)C1
inactive: BT-549 breast 117% | MDA-MB-435 melanoma 99% | SW-620 colon 99% | MCF7 breast 70.5% | HCT-116 colon 103% | HCC-2998 colon 110% | KM12 colon 111%

CC1=C(C)C(=O)C(Nc2cccc(C(F)(F)F)c2)=C(Cl)C1=O
inactive: BT-549 breast 121% | MDA-MB-435 melanoma 98.5% | SW-620 colon 17.1% | MCF7 breast 35.4% | KM12 colon 67.2%

N#Cc1ccc(/C=N/NC(=O)c2[nH]c3ccc(Br)cc3c2-c2ccccc2)s1
inactive: SW-620 colon 22.9% | HCC-2998 colon 21.8% | KM12 colon 11%
active: BT-549 breast -11.4% | MDA-MB-435 melanoma 1.78% | HCT-116 colon -18.9%

Cc1cc(C(NC(=O)CCCCCNc2cccc3c2C(=O)N(C2CCC(=O)NC2=O)C3=O)c2cccnc2)c(O)c2ncccc12 (stereo not drawn)
inactive: MDA-MB-435 melanoma 30.7% | SW-620 colon 13.3% | HCT-116 colon 24.8% | KM12 colon 17.6%
active: BT-549 breast -30.8% | HCC-2998 colon 2.27%
